Results taken from ChEMBL document CHEMBL4513141, “CO-ADD screening of NIH (USA) - Clinical Collection” (2021).
Entries with a potency or affinity are not part of this list.

Columns and labels:
Staphylococcus aureus = conditions: Concentration 20 uM; ASSAY_TEST Inhibition of Bacterial Growth; detection method Absorption (OD600); MEDIA CAMHB; plate type 384well; NBS; CORNING #3640; time 18 hr
Escherichia coli = conditions: Concentration 20 uM; ASSAY_TEST Inhibition of Bacterial Growth; detection method Absorption (OD600); MEDIA CAMHB; plate type 384well; NBS; CORNING #3640; time 18 hr

Row | SMILES | Inhibition (Staphylococcus aureus) [%] | Inhibition (Escherichia coli) [%]
1 | O=C1CCC(N2C(=O)c3ccccc3C2=O)C(=O)N1 (stereo unspecified) [THALIDOMIDE] | 9.61 | -2.18
2 | O=C([O-])c1cc(=O)c2c(OCC(O)COc3cccc4oc(C(=O)[O-])cc(=O)c34)cccc2o1.[Na+].[Na+] [CROMOLYN SODIUM] | 9.1 | -1.24
3 | C[C@@H]1O[C@@H](OC[C@H]2O[C@@H](Oc3c(-c4ccc(O)c(O)c4)oc4cc(O)cc(O)c4c3=O)[C@H](O)[C@@H](O)[C@@H]2O)[C@H](O)[C@H](O)[C@H]1O [RUTIN] | 17.86 | 2.05
